These results are taken from ChEMBL document CHEMBL3988442, “University of Dundee, Small-Polar-MMV Screening Library” (2021).

In all, about 48,000 compounds went through this assay and about 13,000 (27%) showed an effect of 50% or more. The list shows a part of the results.

This assay relates to Wolbachia pipientis. Description: Anti-Wolbachia Cell-Based Screen. In kind it is functional. Further details: scale not given: in the data most compounds retested in dose-response had high values. Conditions: 5 µM.
With `CCN1C[C@H]2C3(CCN(C(C)=O)CC3)CC[C@@]2(C(=O)N(C)C)C1.O=C(O)C(F)(F)F`, the “Percent Effect” value is on record as 6.202%.

Turning to `CCCn1cnnc1CNC1CCSC1` (stereo not given), the “Percent Effect” value worked out at 5.781%.

With `O=C(C1CC1)N1CCC2(COCc3cnc(NCc4ccco4)nc32)C1` (stereo not given), the “Percent Effect” value was 107.6%.

For the molecule `Cc1c(C(=O)NC2(C#N)CCSC2)nnn1-c1ccccc1Cl` (stereo not given), the “Percent Effect” value is 1.619%.

For `Cn1cc(C(=O)N2CCCC(CN3CCCC3=O)C2)cn1` (stereo not given), the “Percent Effect” value was 73.94%.

As for `O=C(c1cnc(-c2ccccc2)nc1)N1CCOC2(CCCC2)C1`, the “Percent Effect” value came out at -7.447%.

For the molecule `CCCOC1CCCN(C(=O)c2cc(CN(CC)CC)c(CC)o2)C1` (stereo not given), the “Percent Effect” value stood at 92.62%.

As to `O=C(C1CCC1)N1CCCC(c2ccnc(Nc3cnccn3)n2)C1` (stereo not given), the “Percent Effect” value was 48.97%.

Consider `c1ccc(CCN2CCCC(c3ccnc4nccn34)C2)cc1` (stereo not given), for which the “Percent Effect” value came to 130.1%.

On to `CCOc1ccc(C(=O)NS(=O)(=O)c2cncc(Br)c2)cc1OC`, for which the “Percent Effect” value is -12.86%.

Consider `Cc1nn(C)c2nc(N3CCC(C(O)Cc4ccccc4)CC3)sc12` (stereo not given), for which the “Percent Effect” value was -11.76%.

As to `COc1nc(C)c(C(=O)N2CCN(c3ncccc3C)CC2)s1`, the “Percent Effect” value is -23.23%.

As to `Cc1cccnc1NC(=O)CNC(=O)c1ccccc1Cl`, the “Percent Effect” value was -60.17%.

As for `CCOC1CCN(CC(=O)Nc2oc(C)c3c(C)n[nH]c(=O)c23)CC1`, the “Percent Effect” value stood at -5.173%.

Regarding `CCCNC(=O)c1cc2c(s1)CCN2C(=O)c1ccccc1`, the “Percent Effect” value was found to be 88.89%.

Consider `COCCNC(=O)Cn1cc2c(n1)c(C)nn2C(C)C`, for which the “Percent Effect” value is given as 92.82%.

Regarding `COc1ccccc1NC(=O)NCc1nnc(SC)n1C`, the “Percent Effect” value was determined as 134.3%.

Regarding `COc1ccc(-c2nc3c([nH]2)CCCNC3=O)cc1OC`, the “Percent Effect” value is reported as 96.66%.

With `CC(C)(C)c1coc([C@@H]2COCCN2Cc2ncc[nH]2)n1`, the “Percent Effect” value is recorded as -0.9304%.

On to `CC(C)c1nc(C2CCCN2C(=O)c2nccnc2N)no1` (stereo not given), for which the “Percent Effect” value was -0.7868%.

Take `CC(=O)N1CCC(c2nccnc2Oc2ccccc2)CC1`: the “Percent Effect” value was found to be -11.76%.

For the molecule `COc1ccc(CN(C)C(=O)CCC(=O)c2cccs2)c(OC)c1OC`, the “Percent Effect” value is reported as -8.068%.

As for `NC(=O)C1CCCN(Cc2ccc(C(=O)Nc3cnns3)cc2)C1` (stereo not given), the “Percent Effect” value is reported as 103.7%.

Regarding `CCN(CC)S(=O)(=O)c1cc(NC(=O)CCc2cscn2)ccc1C`, the “Percent Effect” value was -4.761%.

Take `Cc1ccc(-n2nnnc2SCN2CCCCC2=O)cc1C`: the “Percent Effect” value was -13.91%.

On to `N#Cc1ccc(NCCCOCC2CCOC2)c(F)c1` (stereo not given), for which the “Percent Effect” value is -19.41%.

Regarding `O=C(CC1COCCN1C(=O)c1cscn1)c1ccccc1` (stereo not given), the “Percent Effect” value was 5.406%.

As to `CN(C(=O)C1CCOCC1)[C@@H]1CCC[C@@H](N2CCCC2)[C@@H]1O`, the “Percent Effect” value amounted to 75.81%.

In the case of `Cc1cccc(=O)n1CCCNc1ncnc2c1CCNCC2`, the “Percent Effect” value is on record as -13.78%.

For the molecule `Cc1cccc(-n2ncc(C(=O)N3CCn4c(C)nnc4C3)c2C)c1`, the “Percent Effect” value is listed as -8.447%.

Take `Nc1cc(C(=O)NCC2CCN(CCc3ccccc3)C2)ccn1` (stereo not given): the “Percent Effect” value is reported as -3.918%.

With `Cc1ccc(N2CCCC(NCc3c(C)noc3C)C2)nn1` (stereo not given), the “Percent Effect” value was 115%.

Consider `Cc1cc(C)n(CC2CN(CCOc3cccc(C#N)c3)CCO2)n1` (stereo not given), for which the “Percent Effect” value was -7.515%.

Turning to `CSc1nccc(NCc2cc3n(n2)CCCN(S(C)(=O)=O)C3)n1`, the “Percent Effect” value amounted to 18.18%.

As to `Cc1nnc2n1CCN(C(=O)c1cnc3c(cnn3CC(C)C)c1)C2`, the “Percent Effect” value was -2.285%.

As for `Cc1cccc(-c2noc(CN3CCc4c(ncn4C4CC4)C3)n2)c1`, the “Percent Effect” value is listed as -0.5665%.

Turning to `Cc1noc(-c2ccc(N(C)Cc3cccnc3)nc2)n1`, the “Percent Effect” value came out at -25.91%.

Take `CCc1ncc(C(=O)N2CC(Oc3ccccc3Cl)C2)cn1`: the “Percent Effect” value was 4.007%.

With `COc1ccccc1OCCCN1CCNC1=O`, the “Percent Effect” value turned out to be 93.18%.

On to `O=S(=O)(NCC(O)c1ccc(C(F)(F)F)cc1)C1CC1` (stereo not given), for which the “Percent Effect” value was determined as -5.07%.

In the case of `CN(CC1(CO)CCC1)C(=O)C1CCC(=O)N(Cc2ccc(Cl)cc2)C1` (stereo not given), the “Percent Effect” value is reported as 0.1062%.

With `CCCn1[nH]cc/c1=N\C(=O)CN1CCCC1c1c(C)nn(C)c1C` (stereo not given), the “Percent Effect” value turned out to be -11.65%.

In the case of `O=C(O)[C@@H]1CN(Cc2nc3ncccn3n2)C[C@H]1c1cccc(F)c1`, the “Percent Effect” value is 4.961%.

On to `O=C(CCC1CCCC1)N1CCC(c2ncc3c(n2)CCNC3)CC1`, for which the “Percent Effect” value is recorded as -4.401%.

In the case of `O=C(c1cncs1)N1CCc2[nH]nc(Nc3ccccc3)c2C1`, the “Percent Effect” value is 117.5%.

Turning to `Cc1cn(-c2ccccc2)nc1NS(=O)(=O)c1cc(C(=O)O)cs1`, the “Percent Effect” value came out at 3.492%.

Regarding `Cc1noc2nc(C3CCCN(Cc4ccncc4)C3)cc(C(F)F)c12` (stereo not given), the “Percent Effect” value is 102.2%.

As to `O=C(COc1cccnc1)N1CCOC(C(F)(F)F)C1` (stereo not given), the “Percent Effect” value was determined as -4.014%.

Take `Cn1cnc2cc(C(=O)NS(=O)(=O)c3ccc(F)cc3)ccc21`: the “Percent Effect” value is listed as -13.37%.

Regarding `CCOCc1ncn2c1CN(S(=O)(=O)c1cccc(C)c1)CC2`, the “Percent Effect” value is -2.947%.

As to `CO[C@@H]1CC[C@H]2[C@H]1OCCN2C(=O)C1=CCCC1`, the “Percent Effect” value is on record as 4.441%.

`O=C(N1CCOCC1)N1CCc2ncnc(Oc3cccnc3)c2CC1.O=C(O)C(F)(F)F`: the “Percent Effect” value is 0.6158%.

For `COCCc1noc(CN(C)c2nc(C)nc(C)c2C)n1`, the “Percent Effect” value is reported as 89.33%.

In the case of `CCc1nc(CC(=O)N2CCn3c(nnc3C(C)C)C2)cs1`, the “Percent Effect” value is on record as 3.887%.

`O=C1CC(C2CCCCC2)c2c(n(C3CCCC3)[nH]c2=O)N1` (stereo not given): the “Percent Effect” value came to -0.7877%.

For the molecule `CCNS(=O)(=O)C1CCN(C(=O)c2ccc(CC)o2)C1` (stereo not given), the “Percent Effect” value is reported as 1.453%.

`CN(CC(=O)NC(Cc1ccsc1)c1cccnc1)Cc1cccnc1.Cl` (stereo not given): the “Percent Effect” value stood at 75.58%.

`O=S(=O)(c1c(Cl)nc2sccn12)N1CCC2(CCNCC2)C1`: the “Percent Effect” value is recorded as -2.285%.

For the molecule `Cn1cnc2cc(C(=O)N3CCC(c4ccccc4C(=O)O)C3)cnc21` (stereo not given), the “Percent Effect” value is 0.5169%.

As for `Cc1nnc2n1CCN(Cc1csc(-c3ccsc3)n1)C2`, the “Percent Effect” value stood at 121.4%.

As to `COCCN(Cc1ccc(F)cc1Cl)C(=O)c1cc(C)n[nH]1`, the “Percent Effect” value is 6.366%.

With `CCC1CN(CC(=O)NCCOC)CCO1` (stereo not given), the “Percent Effect” value was determined as -3.161%.

For `O=C(c1[nH]nc(C2CC2)c1Cl)N1CCN(S(=O)(=O)c2ccccc2)CC1`, the “Percent Effect” value is listed as -6.506%.

Take `NC1CCN(c2nccn3c(=O)[nH]nc23)CC1`: the “Percent Effect” value came out at 124.1%.

For `COCc1nn(CC2CC2)c2c1CN(Cc1ccco1)CC2.O=C(O)C(F)(F)F`, the “Percent Effect” value was determined as -26.88%.

For `CS(=O)(=O)CC(=O)N1C[C@H]2CCC[C@@]2(COc2ccccn2)C1.O=C(O)C(F)(F)F`, the “Percent Effect” value is 109.7%.

For `Cc1ccc(C)c(OCCN2CCC(N3CCNC3=O)CC2)c1`, the “Percent Effect” value is recorded as -4.141%.

As for `COC(=O)c1ccc(N2CCN(C(=O)CC(F)(F)F)C(C)C2)cc1` (stereo not given), the “Percent Effect” value is recorded as -6.136%.

For the molecule `CCc1nccn1CCCNC(=O)c1cnn(-c2ccccc2OC)c1`, the “Percent Effect” value came out at 86.43%.

For `CN1CCOC(CN(C(=O)CCCn2cccn2)c2nccs2)C1` (stereo not given), the “Percent Effect” value worked out at 81.94%.
